# Results from PubChem BioAssay (EPA / NIEHS).
# Several values for one entry are separate records, joined by “and”; a condition that tells them apart may be missing. Equal entries are not always repeated. Inconclusive results are not listed. A structure can be active in one record and inactive in another. Activity calls are given as the source filed them. How the source made its calls, unless noted: active means hit-call score of the fitted dose curve at least 0.9, where 1 is the maximum; inactive means score below 0.9.
# Legend:
# [1] = molecular target: Retinoic acid receptor RXR-alpha (Homo sapiens) (UniProt P19793); assay: ATG_RXRa_TRANS: Attagene TRANS-FACTORIAL HepG2 Assay for human Retinoid X Receptor alpha (RXRa) (AID 2283012; active means hit-call score of the fitted dose curve at least 0.9, where 1 is the maximum)
# Procedure, shortened: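 Cells (HepG2) carried transiently transfected GAL4-responsive reporter units. Following a 24 h chemical incubation, reporter mRNA induction was read via RT-PCR fragment analysis; DMSO served as negative control and baseline.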
# [2] = molecular target: human Retinoid X Receptor beta (RXRb), RXRB (gene 6257) (UniProt P28702); assay: ATG_RXRb_TRANS: Attagene TRANS-FACTORIAL HepG2 Assay for human Retinoid X Receptor beta (RXRb) (AID 2283013; active means hit-call score of the fitted dose curve at least 0.9, where 1 is the maximum)
# Procedure, shortened: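 Multiplexed TRANS reporter assay in HepG2; 24 h dosing; reporter mRNA by RT-PCR/CE fluorescence; gain-of-signal relative to DMSO.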
# [3] = molecular target: human Thyroid Receptor alpha (THRa1), THRA (gene 7067) (UniProt P10827); assay: ATG_THRa1_TRANS: Attagene TRANS-FACTORIAL HepG2 Assay for human Thyroid Receptor alpha (THRa1) (AID 2283014; active means hit-call score of the fitted dose curve at least 0.9, where 1 is the maximum)
# Procedure, shortened: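 HepG2 cells transiently transfected with multiplexed GAL4-UAS reporter units for exogenous chimeric THRa1-Gal4; reporter mRNA measured 24 h after dosing by RT-PCR, 6-FAM labelling, HpaI digestion and capillary electrophoresis. Gain-of-signal fitted versus DMSO baseline.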
# [4] = read-out: E-selectin (Homo sapiens) (UniProt P16581); assay: BSK_3C_Eselectin: BioMAP Diversity Plus: 3C Assay for Eselectin Biomarker Activity (AID 2283015); conditions: primary human endothelial cells (HUVEC); actives raise or lower the signal;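 further: cell surface E-selectin protein quantified by ELISA 24 h after dosing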
# Procedure, shortened: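 Primary human umbilical vein endothelial cells (3C system) were dosed with chemical and cell-surface E-selectin measured by ELISA 24 h later. Bidirectional curve fitting used DMSO as negative control and baseline.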
# [5] = read-out: Interleukin-1 alpha (IL1a), IL1A (gene 3552); assay: BSK_BE3C_IL1a: BioMAP Diversity Plus: BE3C Assay for Interleukin-1 alpha (IL1a) Biomarker Activity (AID 2283016); conditions: primary human bronchial epithelial cells; actives raise or lower the signal
# Procedure, shortened: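 Cultures of primary human bronchial epithelial cells receive test chemical. After 24 h, IL-1a is quantified by ELISA, while parallel wells are fixed in TCA and SRB-stained for total protein. Changes in either direction are fitted relative to DMSO.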
# [6] = read-out: Monocyte Chemoattractant Protein-1 (MCP1), CCL2 (gene 6347); assay: BSK_3C_MCP1: BioMAP Diversity Plus: 3C Assay for Monocyte Chemoattractant Protein-1 (MCP1) Biomarker Activity (AID 2283017); conditions: primary human endothelial cells (HUVEC); actives raise or lower the signal
# Procedure, shortened: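 Primary human umbilical vein endothelial cells (3C system) were exposed to test chemical for 24 h, after which MCP-1 was quantified by ELISA. Activity was fitted bidirectionally against DMSO as negative control and baseline.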
# [7] = read-out: Monocyte Chemoattractant Protein-1 (MCP1), CCL2 (gene 6347); assay: BSK_4H_MCP1: BioMAP Diversity Plus: 4H Assay for Monocyte Chemoattractant Protein-1 (MCP1) Biomarker Activity (AID 2283018); conditions: primary human endothelial cells (HUVEC); actives raise or lower the signal
# Procedure, shortened: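 Readout: MCP-1 ELISA on compound-treated HUVEC, sampled 24 h post-dosing. Baseline and negative control DMSO; bidirectional fit. Overt toxicity checked alongside by sulforhodamine B protein staining at time of biomarker measurement.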
# [8] = read-out: Human Leukocyte Antigen - DR isotype (HLADR), HLA-DRA (gene 3122); assay: BSK_3C_HLADR: BioMAP Diversity Plus: 3C Assay for Human Leukocyte Antigen - DR isotype (HLADR) Biomarker Activity (AID 2283019); conditions: primary human endothelial cells (HUVEC); actives raise or lower the signal;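 on outcome: ELISA of cell-surface HLA-DR on HUVEC 24 h after dosing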
# Procedure, shortened: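 Primary human umbilical vein endothelial cells (3C system) were dosed with compound and cell-surface HLA-DR was quantified by ELISA at 24 h. Activity was fitted bidirectionally against DMSO as negative control and baseline.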
# [9] = read-out: Interleukin-8 (IL8), CXCL8 (gene 3576); assay: BSK_3C_IL8: BioMAP Diversity Plus: 3C Assay for Interleukin-8 (IL8) Biomarker Activity (AID 2283020); conditions: primary human endothelial cells (HUVEC); actives raise or lower the signal
# Procedure, shortened: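 Human vascular endothelial cells (umbilical vein) in the 3C system; IL-8 level detected by ELISA at 24 h post-dose, with DMSO as baseline.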
# [10] = read-out: Monokine induced gamma interferon (MIG), CXCL9 (gene 4283); assay: BSK_3C_MIG: BioMAP Diversity Plus: 3C Assay for Monokine induced gamma interferon (MIG) Biomarker Activity (AID 2283021); conditions: primary human endothelial cells (HUVEC); actives raise or lower the signal
# Procedure, shortened: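 After 24 h of treatment, human umbilical vein endothelial cultures (3C system) had their MIG biomarker level determined by ELISA, with DMSO serving as negative control.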
# [11] = molecular target: human Vitamin D Receptor (VDR), VDR (gene 7421) (UniProt P11473); assay: ATG_VDR_TRANS: Attagene TRANS-FACTORIAL HepG2 Assay for human Vitamin D Receptor (VDR) (AID 2283022; active means hit-call score of the fitted dose curve at least 0.9, where 1 is the maximum)
# Procedure, shortened: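 HepG2 cells were transiently transfected with multiple GAL4-UAS reporter units, so signal reflects exogenous chimeric receptor-Gal4 activity. After 24 h compound exposure, reporter mRNA was measured by RT-PCR, fluorescent labelling and capillary electrophoresis, fitted for gain of signal versus DMSO.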
# [12] = BSK_3C_SRB: Viability Assessment in the BioMAP Diversity Plus: 3C Assay (AID 2283023); conditions: primary human endothelial cells (HUVEC);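 further: fitted both ways against DMSO so a hit may be signal rise or drop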
# Procedure, shortened: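 Primary human umbilical vein endothelial cells in the 3C system were read 24 h after compound dosing. Total protein was stained with 0.1% sulforhodamine B after 10% TCA fixation and read at 560 nm, with bidirectional fitting against DMSO as baseline.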
# [13] = read-out: Matrix Metallopeptidase 1 (MMP1), MMP1 (gene 4312); assay: BSK_BE3C_MMP1: BioMAP Diversity Plus: BE3C Assay for Matrix Metallopeptidase 1 (MMP1) Biomarker Activity (AID 2283024); conditions: primary human bronchial epithelial cells; actives raise or lower the signal
# Procedure, shortened: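 Dose cells, wait 24 h, run MMP1 ELISA; cells are human bronchial epithelial primaries. Both increases and decreases relative to DMSO counted.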
# [14] = BSK_3C_Vis: BioMAP Diversity Plus: 3C Assay for Morphology Visualization (AID 2283025); conditions: primary human endothelial cells (HUVEC);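 further: fitted both ways so gain or loss versus DMSO counts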
# Procedure, shortened: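 Endothelial cells from human umbilical vein were treated with test chemicals for 24 h and inspected by light microscopy for changes in cell conformation.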
# [15] = read-out: Pselectin, SELP (gene 6403); assay: BSK_4H_Pselectin: BioMAP Diversity Plus: 4H Assay for Pselectin Biomarker Activity (AID 2283026); conditions: primary human endothelial cells (HUVEC); actives raise or lower the signal
# Procedure, shortened: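 Human vascular endothelium from umbilical vein; P-selectin measured by ELISA at 24 h post-dose, with cytotoxicity checked by sulforhodamine B total-protein staining in parallel cultures (0.1% SRB after 10% TCA fixation, read at 560 nm).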
# [16] = BSK_4H_SRB: Viability Assessment in the BioMAP Diversity Plus: 4H Assay (AID 2283027); conditions: primary human endothelial cells (HUVEC);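 further: cells exposed to compound for 24 h before staining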
# Procedure, shortened: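 Human umbilical vein endothelial cells, 24 h after chemical dosing; total protein measured by 0.1% sulforhodamine B staining after 10% TCA fixation, read at 560 nm. Bidirectional fitting against DMSO.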
# [17] = BSK_BE3C_SRB: Viability Assessment in the BioMAP Diversity Plus: BE3C Assay (AID 2283028); conditions: primary human bronchial epithelial cells
# Procedure, shortened: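 Human primary bronchial epithelial cells were exposed to test chemicals for 24 h. Total protein in parallel cultures was then measured by staining with 0.1% sulforhodamine B after 10% TCA fixation, with absorbance read at 560 nm. Activity was fitted bidirectionally against DMSO.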
# [18] = read-out: Thrombomodulin, THBD (gene 7056); assay: BSK_3C_Thrombomodulin: BioMAP Diversity Plus: 3C Assay for Thrombomodulin Biomarker Activity (AID 2283029); conditions: primary human endothelial cells (HUVEC); actives raise or lower the signal
# Procedure, shortened: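 Thrombomodulin ELISA, human primary HUVEC, 24 h post-dose; data fitted in both directions relative to DMSO.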
# [19] = read-out: Urokinase-type plasminogen activator receptor (uPAR), PLAUR (gene 5329); assay: BSK_4H_uPAR: BioMAP Diversity Plus: 4H Assay for Urokinase-type plasminogen activator receptor (uPAR) Biomarker Activity (AID 2283030); conditions: primary human endothelial cells (HUVEC); actives raise or lower the signal
# Procedure, shortened: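 Primary human umbilical vein endothelial cells were exposed to chemical for 24 h before cell-surface uPAR was quantified by ELISA. Activity was fitted bidirectionally against the DMSO negative control baseline.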
# [20] = read-out: Vascular endothelial growth factor receptor 2 (Homo sapiens) (UniProt P35968); assay: BSK_4H_VEGFRII: BioMAP Diversity Plus: 4H Assay for Vascular endothelial growth factor receptor 2 (VEGFR2) Biomarker Activity (AID 2283031); conditions: primary human endothelial cells (HUVEC); actives raise or lower the signal
# Procedure, shortened: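 Primary human umbilical vein endothelial cells in the BioMAP 4H system were dosed with test chemical, and 24 h later VEGFRII was measured by ELISA. Activity was fitted bidirectionally against DMSO as negative control and baseline.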
# Chain of human Vitamin D Receptor (VDR), VDR (gene 7421) (P11473 whole entry, looked up, the tested form may be a part): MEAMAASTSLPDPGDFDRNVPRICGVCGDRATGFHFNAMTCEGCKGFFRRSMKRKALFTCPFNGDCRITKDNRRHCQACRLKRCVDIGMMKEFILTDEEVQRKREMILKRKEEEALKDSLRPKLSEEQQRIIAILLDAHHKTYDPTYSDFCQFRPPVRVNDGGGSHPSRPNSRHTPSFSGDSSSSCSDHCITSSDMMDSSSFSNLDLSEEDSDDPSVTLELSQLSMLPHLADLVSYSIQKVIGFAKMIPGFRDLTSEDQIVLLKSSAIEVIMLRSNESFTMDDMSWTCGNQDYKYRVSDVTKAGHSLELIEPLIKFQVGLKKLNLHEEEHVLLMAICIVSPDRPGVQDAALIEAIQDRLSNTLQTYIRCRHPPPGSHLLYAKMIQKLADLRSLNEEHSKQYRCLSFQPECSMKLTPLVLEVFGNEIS
# Chain of human Retinoid X Receptor beta (RXRb), RXRB (gene 6257) (P28702 whole entry, looked up): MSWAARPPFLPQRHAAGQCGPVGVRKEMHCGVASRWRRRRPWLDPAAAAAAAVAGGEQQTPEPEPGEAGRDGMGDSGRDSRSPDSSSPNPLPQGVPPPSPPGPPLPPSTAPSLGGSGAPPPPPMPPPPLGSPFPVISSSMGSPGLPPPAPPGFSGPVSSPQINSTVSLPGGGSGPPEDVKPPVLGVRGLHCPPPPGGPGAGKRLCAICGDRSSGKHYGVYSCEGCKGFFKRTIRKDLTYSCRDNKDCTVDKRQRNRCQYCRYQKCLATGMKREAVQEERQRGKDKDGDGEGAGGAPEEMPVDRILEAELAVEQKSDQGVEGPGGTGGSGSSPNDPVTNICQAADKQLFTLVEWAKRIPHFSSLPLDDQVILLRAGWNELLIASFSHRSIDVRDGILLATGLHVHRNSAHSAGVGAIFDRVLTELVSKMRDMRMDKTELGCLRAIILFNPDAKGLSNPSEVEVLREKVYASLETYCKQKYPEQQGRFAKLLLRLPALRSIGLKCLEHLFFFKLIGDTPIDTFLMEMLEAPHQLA
# Chain of E-selectin (Homo sapiens) (P16581 whole entry, looked up): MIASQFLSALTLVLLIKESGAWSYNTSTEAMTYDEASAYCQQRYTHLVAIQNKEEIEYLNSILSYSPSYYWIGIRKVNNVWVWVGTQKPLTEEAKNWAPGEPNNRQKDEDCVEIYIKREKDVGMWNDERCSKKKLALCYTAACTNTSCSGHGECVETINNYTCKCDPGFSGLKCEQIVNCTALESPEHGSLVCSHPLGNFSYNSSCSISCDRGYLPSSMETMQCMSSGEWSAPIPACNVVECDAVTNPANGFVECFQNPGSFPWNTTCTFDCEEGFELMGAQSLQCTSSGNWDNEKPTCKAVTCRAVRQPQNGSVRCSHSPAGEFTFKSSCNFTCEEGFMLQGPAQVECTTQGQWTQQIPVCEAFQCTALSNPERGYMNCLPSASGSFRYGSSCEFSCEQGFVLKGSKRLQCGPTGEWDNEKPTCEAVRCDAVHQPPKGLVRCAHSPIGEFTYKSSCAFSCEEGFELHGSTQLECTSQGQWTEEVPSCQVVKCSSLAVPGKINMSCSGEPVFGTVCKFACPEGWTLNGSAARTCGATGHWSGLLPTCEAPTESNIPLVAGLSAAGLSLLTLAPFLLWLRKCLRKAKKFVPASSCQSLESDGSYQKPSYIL
# Chain of Retinoic acid receptor RXR-alpha (Homo sapiens) (P19793 whole entry, looked up, the tested form may be a part): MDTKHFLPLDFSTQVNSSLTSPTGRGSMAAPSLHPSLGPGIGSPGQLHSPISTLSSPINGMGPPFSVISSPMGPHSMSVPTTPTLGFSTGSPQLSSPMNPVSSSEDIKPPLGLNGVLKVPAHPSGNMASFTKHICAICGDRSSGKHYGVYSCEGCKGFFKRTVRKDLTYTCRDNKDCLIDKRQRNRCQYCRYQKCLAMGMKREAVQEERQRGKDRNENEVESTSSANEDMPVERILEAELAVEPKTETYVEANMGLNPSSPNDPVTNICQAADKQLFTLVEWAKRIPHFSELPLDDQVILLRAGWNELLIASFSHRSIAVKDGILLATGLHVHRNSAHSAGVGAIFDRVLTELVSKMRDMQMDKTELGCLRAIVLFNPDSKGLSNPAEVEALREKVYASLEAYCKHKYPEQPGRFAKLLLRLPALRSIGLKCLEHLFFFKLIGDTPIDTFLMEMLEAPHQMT
# Chain of human Thyroid Receptor alpha (THRa1), THRA (gene 7067) (P10827 whole entry, looked up, the tested form may be a part): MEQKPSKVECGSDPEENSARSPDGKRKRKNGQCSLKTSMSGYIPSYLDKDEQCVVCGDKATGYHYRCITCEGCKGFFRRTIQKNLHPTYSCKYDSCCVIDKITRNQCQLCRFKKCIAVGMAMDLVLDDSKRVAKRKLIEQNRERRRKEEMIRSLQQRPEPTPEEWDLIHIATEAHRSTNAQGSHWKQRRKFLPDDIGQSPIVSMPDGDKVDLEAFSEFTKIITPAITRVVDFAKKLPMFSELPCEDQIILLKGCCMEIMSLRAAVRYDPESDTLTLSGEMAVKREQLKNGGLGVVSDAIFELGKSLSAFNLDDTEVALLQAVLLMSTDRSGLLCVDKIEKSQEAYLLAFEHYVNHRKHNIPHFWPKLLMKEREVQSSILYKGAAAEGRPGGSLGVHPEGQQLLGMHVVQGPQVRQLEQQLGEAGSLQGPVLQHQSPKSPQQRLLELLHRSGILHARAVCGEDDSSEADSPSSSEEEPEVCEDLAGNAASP
structure (smiles),measurement,setting,value
C[C@@H]1C[C@H]2[C@@H]3CCC4=CC(=O)C=C[C@]4(C)[C@@]3(F)[C@@H](O)C[C@]2(C)[C@@]1(O)C(=O)COP(=O)(O)O,outcome,[1],inactive
same,outcome,[2],inactive
same,outcome,[3],inactive
same,outcome,[4],inactive
same,outcome,[5],inactive
same,outcome,[6],inactive
same,outcome,[7],inactive
same,outcome,[8],inactive
same,outcome,[9],inactive
same,outcome,[10],inactive
same,outcome,[11],inactive
same,outcome,[12],inactive
same,AC50,[13],0.1 µM (active)
same,outcome,[13],inactive
same,outcome,[14],inactive
same,outcome,[15],inactive
same,outcome,[16],inactive
same,outcome,[17],inactive
same,outcome,[18],inactive
same,outcome,[19],inactive
same,outcome,[20],inactive
CC(C)(C)c1cccc(C(C)(C)C)c1O,AC50,[1],68.8 µM (active)
same,AC50,[2],33.5 µM (active)
same,outcome,[3],inactive
same,outcome,[4],inactive
same,outcome,[6],inactive
same,outcome,[7],inactive
same,outcome,[8],inactive
same,outcome,[9],inactive
same,outcome,[10],inactive
same,outcome,[12],inactive
same,outcome,[13],inactive
same,outcome,[14],inactive
same,outcome,[15],inactive
same,outcome,[18],inactive
same,outcome,[19],inactive
same,outcome,[20],inactive
O=C(O)Cc1cc(I)c(Oc2cc(I)c(O)c(I)c2)c(I)c1,AC50,[1],10.3 µM (active)
same,outcome,[1],inactive
same,AC50,[2],2.55 µM (active) and 17.6 µM (active)
same,AC50,[3],7.41 nM (active) and 21.4 nM (active)
same,outcome,[4],inactive
same,AC50,[6],25.4 µM (active)
same,AC50,[7],19.9 µM (active)
same,AC50,[8],26.2 µM (active)
same,AC50,[9],22.4 µM (active)
same,outcome,[10],inactive
same,outcome,[11],inactive
same,outcome,[12],inactive
same,outcome,[13],inactive
same,outcome,[14],inactive
same,AC50,[15],20.2 µM (active)
same,outcome,[16],inactive
same,outcome,[18],inactive
same,AC50,[19],19.9 µM (active)
same,outcome,[20],inactive
